We go through 17 molecules from the antibiotic and cytotoxicity screens of Wong et al. (2023).

Among all 39,000 compounds or so, about 3,300 (8.5%) were called active. Shown is part of a subset that was picked to be rich in actives.

This assay relates to HepG2. Kind of assay: cytotoxicity call (relative viability < 0.9). The note with it: 10 µM.
`Cc1ccc(S(=O)(=O)N(C)C[C@H]2Oc3ncc(Br)cc3C(=O)N([C@H](C)CO)C[C@@H]2C)cc1`: the cytotoxicity call was “inactive”.

On to `COc1ccc(NC(=O)Nc2ccc3c(c2)CC(=O)N([C@@H](C)CO)C[C@H](C)[C@@H](CN(C)Cc2ccc(Cl)c(Cl)c2)O3)cc1`, for which the cytotoxicity call was “active”.

Regarding `O=C1[C@@H]2[C@H](C(=O)N1c1ccccc1)C13COC[C@H](c4ccccc4)N1C(=O)C2(C(=O)NCCc1c[nH]c2ccccc12)O3` (some centres not stated), the cytotoxicity call was “inactive”.

As for `C[C@@H]1CCCCO[C@@H](CN(C)Cc2ccc(Cl)c(Cl)c2)[C@@H](C)CN([C@@H](C)CO)C(=O)c2cc(NC(=O)NC3CCCCC3)ccc2O1`, the cytotoxicity call is “active”.

Consider `C[C@@H]1CCCCO[C@@H](CN(C)C(=O)C2CCCCC2)[C@@H](C)CN([C@@H](C)CO)C(=O)c2cc(NC(=O)NC3CCCCC3)ccc2O1`, for which the cytotoxicity call was “inactive”.

In the case of `C[C@@H]1CN([C@H](C)CO)C(=O)c2cc(NS(=O)(=O)c3ccc(Cl)cc3)ccc2O[C@@H](C)CCCCO[C@H]1CN(C)Cc1ccc(Cl)c(Cl)c1`, the cytotoxicity call is “active”.

Turning to `Cc1noc(C)c1NC(=O)Nc1ccc2c(c1)CC(=O)N([C@@H](C)CO)C[C@H](C)[C@@H](CN(C)S(=O)(=O)c1c(C)noc1C)O2`, the cytotoxicity call is “inactive”.

Consider `Cc1ccc(S(=O)(=O)N(C)C[C@@H]2Oc3cc(C#Cc4ccccc4)ccc3S(=O)(=O)N([C@@H](C)CO)C[C@H]2C)cc1`, for which the cytotoxicity call is “inactive”.

Turning to `Cc1ccc(S(=O)(=O)Nc2cccc3c2O[C@@H](CN(C)Cc2ccc(C(F)(F)F)cc2)[C@@H](C)CN([C@H](C)CO)C3=O)cc1`, the cytotoxicity call was “inactive”.

In the case of `Cn1c(=O)cnn(CCCCN2CCN(c3ncccn3)CC2)c1=O`, the cytotoxicity call is “inactive”.

As for `C[C@H]1CN([C@@H](C)CO)S(=O)(=O)c2ccc(C#Cc3ccccc3F)cc2O[C@H]1CN(C)C(=O)c1ccc2c(c1)OCO2`, the cytotoxicity call is “inactive”.

For the molecule `COc1ccc(S(=O)(=O)Nc2ccc3c(c2)C(=O)N([C@@H](C)CO)C[C@@H](C)[C@@H](CN(C)Cc2ccc4c(c2)OCO4)OCCCC[C@H](C)O3)cc1`, the cytotoxicity call is “inactive”.

For `Cc1ccc(S(=O)(=O)Nc2ccc3c(c2)C(=O)N([C@H](C)CO)C[C@H](C)[C@@H](CN(C)S(C)(=O)=O)OCCCC[C@@H](C)O3)cc1`, the cytotoxicity call was “inactive”.

Take `C[C@H]1CCCCO[C@@H](CN(C)CC2CCCCC2)[C@@H](C)CN([C@@H](C)CO)C(=O)c2cc(NC(=O)Nc3ccc4c(c3)OCO4)ccc2O1`: the cytotoxicity call was “active”.

Regarding `C[C@H]1CN([C@@H](C)CO)C(=O)CCCn2cc(nn2)CO[C@H]1CN(C)C(=O)Nc1cccc(Oc2ccccn2)c1`, the cytotoxicity call was “inactive”.

For `C[C@@H]1CCCCO[C@H](CN(C)C(=O)C2CCCCC2)[C@H](C)CN([C@@H](C)CO)C(=O)c2cc(NS(=O)(=O)c3cccs3)ccc2O1`, the cytotoxicity call is “inactive”.

In the case of `C[C@H]1CN([C@@H](C)CO)C(=O)c2cccc(NS(=O)(=O)c3ccc(F)cc3)c2O[C@@H]1CN(C)CC1CC1`, the cytotoxicity call is “inactive”.
